Laboratory results reported in article PMC4336329 (PLoS ONE, 2015).
Hit rate of the full screen: of about 310,000 compounds, about 14,000 (4.5%) showed an effect of 50% or more. Effects have a minus sign here. The sample holds strong results, similar compounds and a random draw of the others, so the mix is not that of the screen.

Target: human ether-à-go-go-related gene (hERG) potassium channel (human, UniProt Q12809)
Assay: primary screen, population patch clamp on CHO cells stably expressing hERG; higher = less effect of the substance
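Note: peak tail current of the secondary pulse compared with the same well before compound.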

human ether-à-go-go-related gene (hERG) potassium channel, sequence (Q12809 whole entry, looked up): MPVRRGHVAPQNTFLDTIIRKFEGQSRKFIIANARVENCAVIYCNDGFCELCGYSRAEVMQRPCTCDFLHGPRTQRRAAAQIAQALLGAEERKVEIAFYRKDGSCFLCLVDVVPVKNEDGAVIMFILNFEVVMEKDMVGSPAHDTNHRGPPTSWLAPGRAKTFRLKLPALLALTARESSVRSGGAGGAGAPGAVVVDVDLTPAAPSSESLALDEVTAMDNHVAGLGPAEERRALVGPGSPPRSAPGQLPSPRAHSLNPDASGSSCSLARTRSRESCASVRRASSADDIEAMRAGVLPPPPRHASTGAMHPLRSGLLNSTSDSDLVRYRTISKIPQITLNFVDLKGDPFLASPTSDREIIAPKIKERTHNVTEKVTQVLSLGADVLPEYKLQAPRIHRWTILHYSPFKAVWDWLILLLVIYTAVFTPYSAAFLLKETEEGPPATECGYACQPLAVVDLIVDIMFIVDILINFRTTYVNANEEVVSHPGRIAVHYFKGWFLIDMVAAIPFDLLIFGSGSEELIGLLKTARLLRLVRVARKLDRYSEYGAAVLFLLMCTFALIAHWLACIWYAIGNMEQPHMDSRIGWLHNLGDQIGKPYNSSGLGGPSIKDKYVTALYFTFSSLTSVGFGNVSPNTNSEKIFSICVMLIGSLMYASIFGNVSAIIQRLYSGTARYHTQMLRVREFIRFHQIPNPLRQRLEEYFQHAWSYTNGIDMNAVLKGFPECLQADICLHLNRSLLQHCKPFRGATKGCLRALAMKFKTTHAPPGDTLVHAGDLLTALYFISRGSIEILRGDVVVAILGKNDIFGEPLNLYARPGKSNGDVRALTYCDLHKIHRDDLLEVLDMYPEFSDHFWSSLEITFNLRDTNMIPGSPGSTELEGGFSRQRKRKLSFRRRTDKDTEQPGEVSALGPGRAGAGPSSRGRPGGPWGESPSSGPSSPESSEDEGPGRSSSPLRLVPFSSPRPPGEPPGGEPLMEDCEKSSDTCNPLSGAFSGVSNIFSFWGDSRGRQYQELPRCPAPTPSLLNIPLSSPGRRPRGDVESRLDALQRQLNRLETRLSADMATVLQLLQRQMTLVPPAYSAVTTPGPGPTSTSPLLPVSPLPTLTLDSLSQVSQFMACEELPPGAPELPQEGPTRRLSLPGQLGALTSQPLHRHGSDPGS

| Compound | hERG current change (%, negative = inhibition) at 10uM |
| --- | --- |
| NC(N)=NCCCC(NC(=O)c1ccccc1)C(=O)Nc1ccc2ccccc2c1 (centres unmarked) | 12.5% |
| C=C(Cl)COc1ccc2c(CCCC)cc(=O)oc2c1 | -24.9% |
| COc1ccc(NC(=O)CSCC(=O)N=c2sccn2C)cc1 | 11% |
| COc1cccc(C2CCCN2Cc2nc(-c3sccc3C)oc2C)c1 (centres unmarked) | 20.6% |
| CCCCc1nc(S(=O)(=O)c2ccc(Cl)cc2)c(N2CCOCC2)o1 | -69.6% |
| CCn1c(Cc2c(C)[nH]c3ccccc23)nnc1SCC(N)=O | 13.4% |
| N/C(Cc1ccc([N+](=O)[O-])cc1)=N\OC(=O)c1ccc([N+](=O)[O-])cc1 | -57.6% |
| Cc1cc(C)n(CC(=O)c2ccccc2)c(=O)c1C#N | 10.9% |
| CC1CCCN(CCCOc2ccc(Br)cc2Cl)C1.O=C(O)C(=O)O (centres unmarked) | -78.4% |
| Cc1ccc(S(=O)(=O)NC(C)C(c2cccs2)N2CCN(C)CC2)cc1 (centres unmarked) | -18% |
| CCOc1ccc(Br)cc1C(=S)N1CCCC1 | 9.29% |
| Cc1cc(C(=O)N2CCCC(C(=O)c3cc(F)ccc3F)C2)c(C)o1 (centres unmarked) | -4.31% |
| CCCCN1CCC(COC(=O)c2cc(Cl)c(N)c3c2OCCO3)CC1.Cl | -59.4% |
| COc1cc(NC(=O)C2CCCO2)c(OC)cc1NC(=O)c1ccccc1 (centres unmarked) | 8.17% |
| Cc1cc(C(=O)N/N=C/c2cc(Br)c(Br)o2)n[nH]1 | 16% |
| COc1ccc(Cl)cc1Nc1nc(N)c2ccccc2n1.Cl | 20.4% |
| O=C(CCCN1C(=O)/C(=C/c2ccccc2)SC1=S)NCCCn1ccnc1 | -59.9% |
| COc1ccc(CN2CCn3ncc(C(=O)Nc4cccc(C)c4)c3C2=O)cc1 | 6.5% |
| Cc1ccc(OCC(=O)NCCNC(=O)c2ccncc2)cc1C | 15.9% |
| Cc1cc(N2CCCC2)nc2ccccc12 | -41.2% |
| O=C(CSc1ccc2ccccc2c1)NC1CCCc2ccccc21 (centres unmarked) | 8.2% |
| O=C(NC1CCN(Cc2ccccc2)CC1)c1cn(-c2ccccc2)nc1-c1cccnc1 | -68% |
| Cc1ccc(S(=O)(=O)Nc2ccc3c(c2)nc(CN2CCCC2)n3C)cc1 | -46.5% |
| COc1ccc2nc(C)cc(Nc3ccc(N4CCOCC4)cc3)c2c1.Cl | -60.9% |
| COc1ccc(-c2nnc(SCC(=O)NCc3cccs3)n2CC(C)C)cc1 | -15.2% |
| Cc1cccc(OCC(=O)Nc2ccc(NC(=O)c3ccco3)c(C)c2)c1 | -15.3% |
| NC(=O)NC(=O)CSc1nc2cc([N+](=O)[O-])ccc2n1-c1cccc(C(F)(F)F)c1 | -57.7% |

| Compound | hERG current change (%, negative = inhibition) at 10uM |
| --- | --- |
| O=C(NCc1ccncc1)c1ccc(Cl)c(S(=O)(=O)N2CCCCC2)c1 | -22.4% |
| Cc1ccc(-c2cccc(CN3CCN(C(C)C)C(CCO)C3)c2)o1 (centres unmarked) | 13.4% |
| Cc1cc(C)cc(NC(=O)CSc2ccc(-c3ccco3)nn2)c1 | -28.8% |
| CC(C)(O)C#Cc1ccc(CN2CCN(Cc3ccsc3)C(CCO)C2)cc1 (centres unmarked) | -21.6% |
| CCCN=C1CC(C)(C)CC(=O)/C1=C(/O)CCCN1C(=O)c2ccccc2C1=O | -11.4% |
| Cc1oc(-c2ccccc2F)nc1CN1CCC(C(=O)NCc2ccco2)CC1 | -38% |
| CN(CCOc1ccc(Cl)cc1)C(=O)c1cc([N+](=O)[O-])ccc1N1CCOCC1 | -66.7% |
| CC(C)OC(=O)C(C#N)c1nc2ccccc2nc1N1CCN(Cc2ccccc2)CC1 (centres unmarked) | -18.6% |
| Nc1c(N2CCCC2)c2ccccc2oc1=O | 2.82% |
| Cc1cc(C(=O)NCCCOC(C)C)c2ccccc2n1 | -7.22% |
| COc1ccc2c(Cl)c(C(N)=O)sc2c1 | 1.91% |
| N#Cc1nc(Cc2cccc3ccccc23)oc1NCCCN1CCOCC1 | -26.3% |
| Cc1cccc(C(=O)NCC(=O)NC2CCN(Cc3ccccc3)CC2)c1 | -7.99% |
| O=C(O)C(=O)O.c1csc(-c2nnc(N3CCCCCC3)c3ccccc23)c1 | -20.9% |
| COc1ccc(NC(=S)NCCc2c[nH]c3ccccc23)cc1 | -7.49% |
| COc1cc(Br)c(CNCCc2ccc3c(c2)OCO3)cc1OC | -32% |
| O=C(NCCN1CCOCC1)c1cc(Sc2cccc(Cl)c2)nc2ccccc12 | -77.2% |
| CCOc1cc2nc(-c3ccc(OC)c(OC)c3)nc(N3CCOCC3)c2cc1OC | -15.5% |
| CC1CC(C)CN(CC(=O)Nc2ccc(S(N)(=O)=O)cc2)C1 (centres unmarked) | 13.7% |
| C#CC[N+](C)(C)CC#Cc1ccccc1.[Br-] | 13.3% |
| Cc1cnc(C(=O)N2CCCC(N3CCN(c4cccc(C(F)(F)F)c4)CC3)C2)cn1 (centres unmarked) | -39.7% |
| Cc1nc2ccccc2c(=O)n1CCCn1ccnc1 | -17% |
| N=c1c(S(=O)(=O)c2ccc(Br)cc2)cc2c(=O)n3ccccc3nc2n1Cc1ccccc1 | 27% |
| COC(=O)CCC(=O)c1oc2ccc(OC)cc2c1N | 4.41% |
| O=C(O)c1ccccc1-c1nc2ccccc2c(=O)n1O | 14.9% |
| Cc1ccc2[nH]c3nc(SCCN4CCOCC4)nnc3c2c1 | 8.91% |
